Bioassay records (PubChem BioAssay)
Most compounds without a hit are left out; they make up all but 21% or so of the library.
Pf growth 48h: P. falciparum growth inhibition at 48 hours (one generation); P. falciparum luciferase growth in erythrocytes, 48 h; Potency, µM (series often up to 28.7 µM), actives largely listed as inhibitors; 310,000 compounds, 5.9% hits; AID 504832
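Cell-based growth assay: transgenic P. falciparum expressing firefly luciferase, cultured in red cells within RPMI 1640 containing 0.5% w/v Albumax, 24 mM bicarbonate and gentamycin. A drop in luciferase activity indicates inhibition.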
CHX counter: affects cycloheximide protein synthesis inhibition readout, counter-screen | max response, % | cell reporter, cycloheximide protein synthesis inhibition counterscreen | 300,000 compounds, 12% hits; in the data active = max response mostly above about 13%, no sharp cut-off; inactive = mostly below about 14%; note: read at 38.3 µM for the half of the compounds with a filed dose
Shiga inhibitor: Shiga toxin inhibition | Vero cells, Shiga toxin protein synthesis inhibition reporter | inhibition, % at 38.7 µM | 290,000 compounds, 9.2% hits; in the data active = inhibition mostly above about 28%, no sharp cut-off; inactive = mostly below about 43%
Pf growth 96h: inhibits malaria parasite growth, 96 h; Potency, µM (titrated, usually from 28.7 µM), most hits filed as inhibitors; 320,000 compounds, 6.9% hits; P. falciparum luciferase reporter growth, 96 h; AID 504834
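Readout is luminescence from an integrated firefly luciferase in P. falciparum. Red cells, 2% hematocrit and 0.05% parasitemia final, were cultured with compound through two parasite generations (96 hours) at 37 C, 5% CO2.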
Numbers stand for hits; i = inactive; ? = inconclusive; nt = no result given. Unless noted, calls come from the whole dose curve; as a rule, active = well fitted inhibition curve with a large enough effect; inconclusive = small, poorly fitted or top-dose-only effect, or another doubt; inactive = no such curve, though single readings can be large or run the other way.

SMILES	Pf growth 48h	CHX counter	Shiga inhibitor	Pf growth 96h
Cc1ccc(-c2n[nH]c(=S)n2/N=C/c2c(C)[nH]n(-c3ccccc3)c2=O)cc1	i	i	i	i
CCOC(=O)C(Nc1ccc2ccccc2c1)C(=O)OCC	?	74.1	80.0	?
CSc1nnc2c3ccccc3n(Cc3ccccc3)c2n1	i	i	i	nt
Cc1ccccc1C(=O)Nc1ccc(Br)c(C)n1	i	49	81	?
O=C(Nc1ccc2c(c1)Cc1ccccc1-2)c1ccco1	i	45	142	nt
COc1ccc(-c2nnc(SCc3ccccn3)n2C)cc1	i	26	45	?
CN(CC(=O)Nc1cccc(F)c1)C(=O)CCc1nc2ccccc2c(=O)[nH]1	i	nt	nt	i
COc1ccc2c(c1)CCN=C2Cc1ccc(OC)c(OC)c1	?	i	i	13µM
Cc1c(C(=O)OCC(=O)N2C(C)CCCC2C)oc2ccccc12 (stereo unspecified)	i	50	96	i
COc1ccccc1NC(=O)c1ccc2c(c1)N(CC(=O)NC(C)C)C(=O)C(C)(C)O2	i	i	i	i
COc1ccc(C2C(C(=O)c3cccs3)=C(O)C(=O)N2Cc2cccnc2)cc1OC (stereo unspecified)	i	38	110	i
CN(CC(=O)Nc1ccc(Cl)cc1)C(=O)c1cccc(S(=O)(=O)N(C)C)c1	?	i	i	10.4µM
COc1ccc(-c2cc(C(=O)c3c(N)n(C)c(=O)n(C)c3=O)c3ccccc3n2)cc1	?	18	i	i
CC(=O)c1cc(F)ccc1OCC(=O)N1CCCc2ccccc21	i	i	i	?
COc1ccc(CC(=O)N/N=C(\C)CC(=O)NCc2ccco2)cc1OC	i	i	i	i
Cc1cc2ncc(Cl)nc2cc1C	i	i	i	i
COc1ccccc1-n1ccnc(SCC(=O)NCCc2ccccc2)c1=O	i	nt	nt	i
Cc1ccc(NC2=CC(=O)CC(C)(C)C2)cc1Cl	i	i	i	i
CCN(CCn1cccn1)Cc1c(C(=O)N2C[C@@H](C)O[C@@H](C)C2)nc2ccc(Cl)cn12	i	i	i	i
N#Cc1ccccc1S(=O)(=O)N1CCN(C(=O)C2CCC2)CC1	i	nt	nt	i
CCN1CCCC1CNC(=O)c1cc(S(=O)(=O)N(C)C)ccc1Cl (stereo unspecified)	i	i	i	i
CCOC(=O)c1ccc(Cl)c(NC(=O)c2ccc(-c3ccccc3)cc2)c1	i	i	i	i
CCOc1ccc(/C=N/OCC(=O)Nc2ccc(OCc3ccccc3)cc2)cc1OC	i	17	i	?
COc1ccc(-c2nnc(SCc3ccccc3)n2N)cc1	i	44	61	i
O=C(Nc1ccccc1)Nc1ccc2ccccc2c1	i	51.7	81.0	i
SMILES	Pf growth 48h	CHX counter	Shiga inhibitor	Pf growth 96h
CCN(CC)c1ccc(/C=N/N=C(N)N)c(O)c1	?	i	i	?
Cc1ccc(OCc2nnc(SCC(=O)Nc3cccc4ccccc34)n2-c2ccccc2)cc1	?	i	i	13µM
NC(=O)c1ccc(NC(=O)CSc2nc3ccccc3c(=O)n2CCCN2CCOCC2)cc1	i	nt	nt	i
COc1ccc(OCC(=O)Nc2ccccc2O)cc1	nt	36	75	i
CC(=O)c1cccc(NC(=O)c2cnccn2)c1	i	i	i	?
CC1=Nc2ccccc2/C1=C/c1c(O)n(C)c(=O)[nH]c1=O	i	i	nt	i
N#CCCCn1c(-c2ccccc2)noc1=O	i	i	i	3.7µM
CN(C[C@H](c1ccccc1)N(C[C@H](Cc1ccccc1)N(CCc1ccccc1)N=O)N=O)N=O	?	i	i	12µM
C[N+]1(C)CC2=Cc3ccccc3CC2C1 (stereo unspecified)	?	i	i	i
Cc1nc(NC(=O)c2cccnc2)ccc1Br	i	32	57	nt
CCOC(=O)c1c(S(=O)(=O)N2CCN(C)CC2)c(C)n(C)c1C	i	i	i	?
Cc1nnc(C)n1/N=C/c1cc(Br)cc(Br)c1O	?	i	i	?
Cc1cccc(CSCc2nnc(N)s2)c1	i	19	39	i
Cn1c(N)c(C(=O)COC(=O)c2cc(C3CC3)nc3ccccc23)c(=O)n(C)c1=O	?	i	i	?
COc1ccc(NC(=S)NN2CCN(C)CC2)cc1OC	i	i	i	2.3µM
Cc1ccc(Cl)c2sc(NC(=O)C3=COCCO3)nc12	i	27	74	i
COc1ccc(NC(=O)c2cccnc2)cc1	i	i	i	?
CCC(C(=O)OCC(=O)NC1CCS(=O)(=O)C1)c1ccccc1 (stereo unspecified)	i	nt	nt	i
